Unmarked numbers belong to inactive results.
Compound: C#CCNC(=O)CCSSCCC(=O)NCCc1ccc(C=O)c(C=O)c1
Assay: lysine labeling ratio R10:1 (500 µM / 50 µM probe), SILAC-ABPP in living cells; higher = lower intrinsic lysine reactivity toward the probe, active = 2 or less
Conditions: HeLa; probe concentrations 500 vs 50 µM
Outline: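 Each lysine carries an R value: the filtered median of MS1 peptide ratios of high probe to low probe, with the median then taken over forward and reverse replicates. These came from living SILAC light and heavy HeLa cells in PBS at room temperature labelled with an alkyne-tagged, disulfide-linked lysine probe at 500 µM or 50 µM, in forward and reverse swaps. The lysates were mixed, clicked to biotin-azide, trypsin-digested, captured on neutravidin, released by DTT, alkylated and run by LC-MS/MS on a TIMS-TOF Pro. The highest value allowed is 20.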

Chain of UniProt Q9H5V8 (Q9H5V8 whole entry): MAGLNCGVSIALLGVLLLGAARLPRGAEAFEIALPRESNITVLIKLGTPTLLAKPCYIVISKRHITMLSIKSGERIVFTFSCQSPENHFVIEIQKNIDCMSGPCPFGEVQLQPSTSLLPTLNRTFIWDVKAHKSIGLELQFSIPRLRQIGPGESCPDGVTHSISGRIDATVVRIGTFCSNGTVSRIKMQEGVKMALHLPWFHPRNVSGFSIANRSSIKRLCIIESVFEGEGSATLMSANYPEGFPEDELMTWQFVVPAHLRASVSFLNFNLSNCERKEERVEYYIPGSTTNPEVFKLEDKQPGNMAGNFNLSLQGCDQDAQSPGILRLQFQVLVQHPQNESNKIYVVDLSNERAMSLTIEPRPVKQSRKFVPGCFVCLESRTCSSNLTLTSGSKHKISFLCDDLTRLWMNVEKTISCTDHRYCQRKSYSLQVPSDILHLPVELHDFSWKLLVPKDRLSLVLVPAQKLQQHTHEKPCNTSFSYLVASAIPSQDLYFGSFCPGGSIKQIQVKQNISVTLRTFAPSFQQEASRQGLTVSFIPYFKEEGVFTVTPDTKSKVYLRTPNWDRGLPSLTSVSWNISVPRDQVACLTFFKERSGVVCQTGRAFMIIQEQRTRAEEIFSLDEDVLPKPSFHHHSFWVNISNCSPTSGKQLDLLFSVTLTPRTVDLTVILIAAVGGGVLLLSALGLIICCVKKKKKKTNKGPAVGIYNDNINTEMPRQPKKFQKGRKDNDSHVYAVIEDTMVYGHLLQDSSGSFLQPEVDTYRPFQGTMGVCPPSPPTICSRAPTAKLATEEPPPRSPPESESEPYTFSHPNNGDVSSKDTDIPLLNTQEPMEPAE
Chain of UniProt P11279 (P11279 whole entry): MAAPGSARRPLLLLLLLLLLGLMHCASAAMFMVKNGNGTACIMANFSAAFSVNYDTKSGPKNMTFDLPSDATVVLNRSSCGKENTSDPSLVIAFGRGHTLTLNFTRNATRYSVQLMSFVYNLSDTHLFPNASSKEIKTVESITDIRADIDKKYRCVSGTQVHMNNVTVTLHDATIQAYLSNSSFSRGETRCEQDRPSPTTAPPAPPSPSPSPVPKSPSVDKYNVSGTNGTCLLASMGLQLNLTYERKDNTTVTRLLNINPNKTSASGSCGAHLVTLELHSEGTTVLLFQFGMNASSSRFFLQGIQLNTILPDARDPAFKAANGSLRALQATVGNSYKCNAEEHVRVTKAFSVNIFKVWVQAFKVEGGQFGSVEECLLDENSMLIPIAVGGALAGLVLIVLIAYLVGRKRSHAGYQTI
Chain of UniProt O95084 (O95084 whole entry): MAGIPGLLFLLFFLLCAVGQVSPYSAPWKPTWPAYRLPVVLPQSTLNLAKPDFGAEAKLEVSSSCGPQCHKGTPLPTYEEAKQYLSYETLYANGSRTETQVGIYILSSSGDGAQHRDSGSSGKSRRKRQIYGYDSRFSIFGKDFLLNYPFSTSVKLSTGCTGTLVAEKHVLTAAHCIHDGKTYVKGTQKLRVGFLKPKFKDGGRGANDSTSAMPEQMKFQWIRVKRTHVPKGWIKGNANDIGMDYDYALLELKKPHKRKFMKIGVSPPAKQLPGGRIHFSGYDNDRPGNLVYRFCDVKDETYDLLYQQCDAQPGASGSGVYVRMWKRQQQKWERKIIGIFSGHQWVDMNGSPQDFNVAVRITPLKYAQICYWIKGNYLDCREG
Chain of UniProt O00159 (O00159 whole entry): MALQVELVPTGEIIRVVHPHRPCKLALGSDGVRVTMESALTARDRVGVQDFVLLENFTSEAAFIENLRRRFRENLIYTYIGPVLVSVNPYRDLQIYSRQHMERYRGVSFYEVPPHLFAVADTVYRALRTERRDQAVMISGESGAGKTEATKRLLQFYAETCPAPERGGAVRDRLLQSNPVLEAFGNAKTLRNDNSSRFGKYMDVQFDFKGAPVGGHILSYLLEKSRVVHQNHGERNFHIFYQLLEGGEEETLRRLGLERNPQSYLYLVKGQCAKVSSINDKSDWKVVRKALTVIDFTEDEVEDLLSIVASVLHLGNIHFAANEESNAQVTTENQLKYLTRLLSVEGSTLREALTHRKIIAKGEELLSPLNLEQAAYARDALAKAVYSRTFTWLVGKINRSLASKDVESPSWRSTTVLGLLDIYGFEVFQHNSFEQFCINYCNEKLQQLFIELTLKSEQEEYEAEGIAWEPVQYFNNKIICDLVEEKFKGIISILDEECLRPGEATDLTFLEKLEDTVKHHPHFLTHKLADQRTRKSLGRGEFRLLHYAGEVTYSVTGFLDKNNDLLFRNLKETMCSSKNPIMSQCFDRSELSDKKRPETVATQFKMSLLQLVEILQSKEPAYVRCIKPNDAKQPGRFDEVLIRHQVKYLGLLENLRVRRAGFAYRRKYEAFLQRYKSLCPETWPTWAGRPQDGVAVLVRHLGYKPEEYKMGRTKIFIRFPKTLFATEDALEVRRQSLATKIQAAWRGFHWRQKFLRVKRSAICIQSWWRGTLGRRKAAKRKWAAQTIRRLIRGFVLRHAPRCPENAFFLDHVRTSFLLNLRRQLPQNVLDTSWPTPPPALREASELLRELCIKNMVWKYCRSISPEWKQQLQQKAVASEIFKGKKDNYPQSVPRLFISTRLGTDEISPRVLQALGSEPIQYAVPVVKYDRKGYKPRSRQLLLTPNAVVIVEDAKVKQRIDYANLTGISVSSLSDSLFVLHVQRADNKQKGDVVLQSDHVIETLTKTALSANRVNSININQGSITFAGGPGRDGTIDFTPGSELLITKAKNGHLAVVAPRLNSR
Chain of UniProt P47756 (P47756 whole entry): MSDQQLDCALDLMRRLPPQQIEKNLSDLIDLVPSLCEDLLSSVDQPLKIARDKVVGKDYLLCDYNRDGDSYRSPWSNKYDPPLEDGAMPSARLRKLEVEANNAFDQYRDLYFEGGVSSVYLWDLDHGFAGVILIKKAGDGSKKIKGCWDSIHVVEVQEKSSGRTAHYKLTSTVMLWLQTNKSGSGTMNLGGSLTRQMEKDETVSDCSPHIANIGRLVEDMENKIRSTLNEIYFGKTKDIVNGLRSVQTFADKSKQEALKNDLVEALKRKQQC
Chain of UniProt Q9Y624 (Q9Y624 whole entry, stated change not applied): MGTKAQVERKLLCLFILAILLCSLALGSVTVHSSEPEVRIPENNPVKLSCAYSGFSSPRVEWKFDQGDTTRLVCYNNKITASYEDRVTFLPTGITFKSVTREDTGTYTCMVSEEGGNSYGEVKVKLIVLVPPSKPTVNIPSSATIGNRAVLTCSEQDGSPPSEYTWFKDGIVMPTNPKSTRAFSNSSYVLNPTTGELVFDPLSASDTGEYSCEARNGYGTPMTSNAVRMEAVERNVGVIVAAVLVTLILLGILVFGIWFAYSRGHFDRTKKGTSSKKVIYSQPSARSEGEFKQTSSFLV
Chain of UniProt P52272 (P52272 whole entry): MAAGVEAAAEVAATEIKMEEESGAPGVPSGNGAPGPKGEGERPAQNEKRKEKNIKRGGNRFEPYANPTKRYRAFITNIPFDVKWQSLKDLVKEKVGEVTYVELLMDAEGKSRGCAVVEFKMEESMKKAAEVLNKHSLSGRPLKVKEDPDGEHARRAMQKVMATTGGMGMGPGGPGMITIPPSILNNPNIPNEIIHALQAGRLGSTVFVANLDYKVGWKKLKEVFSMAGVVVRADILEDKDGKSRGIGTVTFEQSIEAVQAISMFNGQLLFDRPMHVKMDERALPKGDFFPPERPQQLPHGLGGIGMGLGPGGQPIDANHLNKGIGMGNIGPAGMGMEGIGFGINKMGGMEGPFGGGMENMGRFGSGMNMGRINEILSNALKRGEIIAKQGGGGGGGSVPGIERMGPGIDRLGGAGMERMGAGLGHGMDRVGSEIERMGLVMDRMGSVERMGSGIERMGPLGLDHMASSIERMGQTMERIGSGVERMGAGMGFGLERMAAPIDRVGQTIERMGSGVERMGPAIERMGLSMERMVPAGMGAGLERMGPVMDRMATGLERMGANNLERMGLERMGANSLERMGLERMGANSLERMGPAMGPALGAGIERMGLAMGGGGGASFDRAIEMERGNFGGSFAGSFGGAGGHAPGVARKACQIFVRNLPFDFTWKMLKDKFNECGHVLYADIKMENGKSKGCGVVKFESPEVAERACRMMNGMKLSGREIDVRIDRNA
Chain of UniProt Q9P2B2 (Q9P2B2 whole entry): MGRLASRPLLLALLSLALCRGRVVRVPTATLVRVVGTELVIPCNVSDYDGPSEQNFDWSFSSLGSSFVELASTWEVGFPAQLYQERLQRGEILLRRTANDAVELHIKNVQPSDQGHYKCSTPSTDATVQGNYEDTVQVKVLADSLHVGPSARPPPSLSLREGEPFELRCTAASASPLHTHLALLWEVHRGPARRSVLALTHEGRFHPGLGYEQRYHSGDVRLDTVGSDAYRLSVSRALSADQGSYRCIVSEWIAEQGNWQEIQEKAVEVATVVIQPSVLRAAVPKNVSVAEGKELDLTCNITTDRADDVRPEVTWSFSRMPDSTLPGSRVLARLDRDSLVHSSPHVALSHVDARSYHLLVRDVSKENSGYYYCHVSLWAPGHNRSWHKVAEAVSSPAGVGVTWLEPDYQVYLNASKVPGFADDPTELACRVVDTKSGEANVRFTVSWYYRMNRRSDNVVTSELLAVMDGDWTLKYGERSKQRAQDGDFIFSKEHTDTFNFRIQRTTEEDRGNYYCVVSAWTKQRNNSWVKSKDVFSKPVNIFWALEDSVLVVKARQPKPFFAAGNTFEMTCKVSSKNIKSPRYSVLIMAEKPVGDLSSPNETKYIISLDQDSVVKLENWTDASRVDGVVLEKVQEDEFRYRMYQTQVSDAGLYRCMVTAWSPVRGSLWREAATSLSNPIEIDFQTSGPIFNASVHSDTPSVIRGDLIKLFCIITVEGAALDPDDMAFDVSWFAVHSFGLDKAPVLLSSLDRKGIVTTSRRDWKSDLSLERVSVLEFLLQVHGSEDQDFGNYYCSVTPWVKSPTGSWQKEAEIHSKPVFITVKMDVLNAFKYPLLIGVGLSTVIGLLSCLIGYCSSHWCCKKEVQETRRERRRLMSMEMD

Question: For “BASP1 (lysine site: K149) (UniProt P80723)”, which “lysine labeling ratio R10:1” value is on record?
Answer: The value was 3.54.

Question: How did the “lysine labeling ratio R10:1” value turn out when “HNRNPM (lysine site: K48) (UniProt P52272)” was run?
Answer: The value was 4.62.

Question: With “ENO1 (lysine site: K256) (UniProt P06733)” as the target, how does the “lysine labeling ratio R10:1” value read?
Answer: The value was 1.87 (active).

Question: For UniProt O95084 (lysine site: K189), which “lysine labeling ratio R10:1” value is on record?
Answer: Its value is 2.74.

Question: For “LAMP1 (lysine site: K337) (UniProt P11279)”, which “lysine labeling ratio R10:1” value is on record?
Answer: The value was 6.57.

Question: Which “lysine labeling ratio R10:1” value does the source give for “C3 (lysine site: K1535) (UniProt P01024)” here?
Answer: Its value is 5.81.

Question: How did the “lysine labeling ratio R10:1” value turn out when “CDCP1 (lysine site: K592) (UniProt Q9H5V8)” was run?
Answer: The value was 3.49.

Question: “PTGFRN (lysine site: K752) (UniProt Q9P2B2)” was tested. Which “lysine labeling ratio R10:1” value did it give?
Answer: The value was 3.57.

Question: How did the “lysine labeling ratio R10:1” value turn out when UniProt Q15149 (lysine site: K630) was run?
Answer: The value was 7.1.

Question: How did the “lysine labeling ratio R10:1” value turn out when UniProt P46781 (lysine site: K52) was run?
Answer: The value was 2.39.

Question: Which “lysine labeling ratio R10:1” value does the source give for “CAPZB (lysine site: K223) (UniProt P47756)” here?
Answer: The value was 2.76.

Question: For “TMEM97 (lysine site: K130) (UniProt Q5BJF2)”, which “lysine labeling ratio R10:1” value is on record?
Answer: Its value is 3.33.

Question: With “F11R (lysine site: K78) (UniProt Q9Y624)” as the target, how does the “lysine labeling ratio R10:1” value read?
Answer: The value was 3.33.

Question: “IMPDH2 (lysine site: K134) (UniProt P12268)” was tested. Which “lysine labeling ratio R10:1” value did it give?
Answer: Its value is 2.5.

Question: How did the “lysine labeling ratio R10:1” value turn out when “IGF2R (lysine site: K1285) (UniProt P11717)” was run?
Answer: Its value is 0.936 (active).

Question: Which “lysine labeling ratio R10:1” value does the source give for “CDCP1 (lysine site: K396) (UniProt Q9H5V8)” here?
Answer: The value was 0.987 (active).

Question: For “MYO1C (lysine site: K781) (UniProt O00159)”, which “lysine labeling ratio R10:1” value is on record?
Answer: Its value is 1.34 (active).

— the supplement of paper PMC11001985
